# Source: PubChem
# MEP2 TOR yeast: modulators of MEP2-GFP levels in yeast, primary screen, S. cerevisiae, multiplex flow cytometry, MLPCN library; S. cerevisiae MEP2-GFP strain, 3 h; 100% = DMSO control level; GFP response vs DMSO, % at 10 µM; 0.51% of 330,000 active;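 active = GFP response versus DMSO above a set limit, roughly screen mean plus 3 SD, cut at about 180% in these data; inconclusive = fewer than 70 cells counted for a yeast strain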;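 note: median GFP fluorescence of the barcode-gated MEP2-GFP cells per well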
# AGP1-GFP MLPCN: modulators of AGP1-GFP expression in yeast TOR pathway, primary screen, cell-based, multiplex flow cytometry, S. cerevisiae, MLPCN library; 3 h; GFP as percent of DMSO wells; GFP response vs DMSO, % at 10 µM; 0.02% of 320,000 active; AID 2066, 2009;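 active = GFP response relative to DMSO above a set limit, near screen average plus 3 SD, cut at about 150% in these data; inconclusive = fewer than 70 cells counted for the yeast strain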;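 note: median GFP channel fluorescence of the gated AGP1 strain per well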
# GASC-1 inh: inhibitors of GASC-1 histone demethylase, primary screen, biochemical, fluorescence, DELFIA europium. Lysine-specific demethylase 4C (Homo sapiens), Q9H3R0. GST-JMJD2C(1-420) H3K9me3 demethylation. inhibition, % at 2.35 µM. 0.069% of 330,000 active;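 active = more than half of a compound's replicate wells show inhibition beyond 50%, single wells judged on their own value; inconclusive = some, but no more than half, of replicates pass 50% inhibition; inactive = no replicate passes 50% inhibition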;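 note: signal counts dimethyl H3K9 product captured on neutravidin plate; 0% = median of DMSO wells and 100% = 0.3 times that DMSO median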
# Target sequence (Q9H3R0 1-420 limits assumed): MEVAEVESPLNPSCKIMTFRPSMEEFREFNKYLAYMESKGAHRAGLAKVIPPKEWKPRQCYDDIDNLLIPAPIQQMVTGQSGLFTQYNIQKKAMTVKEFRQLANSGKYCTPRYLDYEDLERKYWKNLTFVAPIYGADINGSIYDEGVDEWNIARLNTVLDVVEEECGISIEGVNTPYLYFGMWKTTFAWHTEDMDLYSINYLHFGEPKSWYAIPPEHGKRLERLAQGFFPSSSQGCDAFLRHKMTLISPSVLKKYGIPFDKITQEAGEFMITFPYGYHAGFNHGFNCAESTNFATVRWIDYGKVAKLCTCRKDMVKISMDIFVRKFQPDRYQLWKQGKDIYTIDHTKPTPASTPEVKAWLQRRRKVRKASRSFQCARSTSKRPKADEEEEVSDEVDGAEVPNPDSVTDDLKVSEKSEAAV
# CIT2-GFP yeast: modulators of CIT2-GFP expression in yeast, primary screen, S. cerevisiae, GFP fusion, multiplex flow cytometry, MLPCN library; S. cerevisiae CIT2-GFP strain, 3 h; 100 means same as DMSO wells; 0.065% of 320,000 active; GFP response vs DMSO, % at 10 µM; AID 2029, 2009;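 active = GFP response relative to DMSO above a set limit, near the screen mean plus 3 SD, cut at about 150% in these data; inconclusive = Fewer than 70 cells measured for a yeast strain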;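 note: ratio of well median GFP fluorescence to mean of DMSO wells on the plate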
# LAP4-GFP MLPCN: modulators of LAP4-GFP expression in yeast, primary screen, S. cerevisiae, multiplex flow cytometry, MLPCN library | 3 h; median GFP as percent of DMSO wells | 0.34% of 320,000 active | GFP response vs DMSO, % at 10 µM | AID 2023, 2009;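 active = GFP response vs DMSO above a set limit, about the screen mean plus 3 SD, cut at about 150% in these data; inconclusive = under 70 cell events counted for the yeast strain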
# RPL19A-GFP yeast: RPL19A-GFP expression modulators in yeast, primary screen, cell-based, S. cerevisiae, multiplex flow cytometry, MLPCN | 0.3% of 330,000 active | percent response vs DMSO, % at 10 µM | S. cerevisiae RPL19A-GFP strain, 3 h; stronger effect = lower value;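 active = percent response vs DMSO below 50%; inconclusive = fewer than 70 events counted for the yeast strain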;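 note: median channel GFP fluorescence of the barcoded RPL19A-GFP strain; ratio of sample median GFP to plate DMSO average so 100% = DMSO; lower means less RPL19A-GFP as with rapamycin TOR inhibition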
# Starred values were filed as active, the others as inactive; ? = inconclusive; / = not tested or not shown; + = active, no number; [ ] = another dose, or the depositor's remark. The list is not random: actives were taken first. Their share in the collection is about 0.97%.
SMILES,MEP2 TOR yeast,AGP1-GFP MLPCN,GASC-1 inh,CIT2-GFP yeast,LAP4-GFP MLPCN,RPL19A-GFP yeast
COc1ccc(C(C(=O)NC(C)(C)C)N(C(=O)CCC(=O)Nc2cc(C)on2)c2ccc(C)c(C)c2)cc1 (centres undefined),319*[may fluoresce violet],?,1,?,86,57
O=C(NC1CCCCC1)C(c1ccncc1)N(C(=O)c1csnn1)c1ccccc1 (centres undefined),103,101,6,95,105,100
COCCNC(=O)c1ccc(CS(=O)(=O)c2ccc(OC)cc2)o1,96,106,-16,101,103,98
Cc1nc(N2CCN(S(=O)(=O)c3ccccc3C#N)CC2)c2c(-c3cccs3)csc2n1,109,111,1,90,108,98
Cc1nc(Nc2cnc(/C=C/c3cc(C(=O)Nc4cccc(C(F)(F)F)c4)ccc3C)cn2)cc(N2CCNCC2)n1,198*[may fluoresce violet],12,1,?,107,45*[may fluoresce violet]
CCCn1c(SCC(=O)N(C)CC(=O)Nc2ccc(Cl)cc2)n[nH]c1=O,102,110,2,106,111,102
CC(OC(=O)CCCC(=O)Nc1ccc(F)cc1)C(=O)c1ccccc1 (centres undefined),84,93,-25,99,95,96
COc1ccc(NC(C)=O)cc1S(=O)(=O)NC1CCSc2ccccc21 (centres undefined),103,91,0,96,96,92
COc1ccc(CC(=O)Oc2ccccc2C)cc1,191*,87,10,89,96,96
Cc1ccc(P(=O)(CC(=O)O)c2ccc(C)cc2)cc1,355*[may fluoresce violet],?,?,?,104,15*[may fluoresce violet]
COC(=O)c1ccc(C(=O)NC(=S)Nc2ccc3nc(SC)sc3c2)cc1,346*,85,6,116,113,94
COc1ccccc1CNC(=O)CCC(=O)N1Cc2cccc(OC)c2Oc2ncccc21,171,?,8,?,79,14*[may fluoresce violet]
CCc1ccc(/C=C2\CN(CC)Cc3c2nc2ccccc2c3C(=O)O)cc1,453*[may fluoresce violet],20,-13,?,102,65
O=C(NCCSc1ccccc1)c1ccc(Br)cc1,93,88,-8,77,114,96
COc1cc(NC(=O)c2c(OC)cccc2OC)ccc1NC(=O)c1cc2ccccc2o1,107,97,5,105,90,107
COc1ccc2c(c1)C=Cc1ccccc1O2,92,96,22,89,150*,96
COc1ccc(C(=O)N/C(=C\c2cn(C)c3ccccc23)C(=O)NCCCn2ccnc2)cc1,181*[may fluoresce violet],?,3,?,91,61
O=C(O)CCc1ccc(-c2ccc(Br)cc2)o1,91,72,-3,68,153*,95
O=C(O)CCc1ccc(-c2ccc(Cl)cc2)o1,97,74,0,83,142,107
CCCC1(C(=O)OC)NC(c2ccco2)C2C(=O)N(c3ccc(C)cc3)C(=O)C21 (centres undefined),333*[may fluoresce violet],?,2,/,91,37*[may fluoresce violet]
COc1ccc(-c2n[nH]c(=S)nc2-c2ccc(OC)cc2)cc1,105,102,-1,108,98,101
CC1(C)CCC[C@@]2(C)CC=C(C(=O)O)[C@@H]3C[C@]312,480*[may fluoresce violet],?,?,?,95,15*[may fluoresce violet]
O=C(O)CCC(=O)NNC(=O)CCC1CCCCC1,93,97,3,96,99,93
Brc1cc(Br)c2nc(-c3cccs3)ccc2c1,91,85,18,74,151*,94
COc1ccc(CCNC(=O)C(C)OC(=O)c2nsc(Cl)c2Cl)cc1OC (centres undefined),103,101,13,98,99,101
SMILES,MEP2 TOR yeast,AGP1-GFP MLPCN,GASC-1 inh,CIT2-GFP yeast,LAP4-GFP MLPCN,RPL19A-GFP yeast
Cc1ccc(C(NC(=O)C(C)C)c2cc([N+](=O)[O-])c3cccnc3c2O)cc1 (centres undefined),95,85,4,86,88,94
O=S(=O)(c1ccc(NC(=S)N/N=C/c2cccc(Oc3ccccc3)c2)cc1)N1CCOCC1,165,111,-11,170*,127,113
COc1ccc(C(=O)N2N=C(c3cccc(NS(C)(=O)=O)c3)CC2c2cccs2)cc1 (centres undefined),103,107,-11,104,96,105
CCOC(=O)c1cnn(-c2ncnc3sc4c(c23)CCC4)c1N,101,94,0,99,107,99
COCCn1c(SCC(=O)Nc2ccccc2F)nnc1-c1ccoc1C,102,101,3,100,94,106
CC(NC(=O)CCn1ccc2cc(S(=O)(=O)N3CCCC3)ccc21)c1ccccc1 (centres undefined),100,101,6,110,95,96
N=c1c(C(=O)NCc2ccc(F)cc2)cc2c(=O)n3ccccc3nc2n1CC1CCCO1 (centres undefined),256*[may fluoresce violet],/,0,?,103,77
O=C(Nc1ccc(Cl)cc1)C(Cl)C(=O)c1ccccc1 (centres undefined),90,97,7,102,107,102
COc1ccc(NC(=O)CCN2CCN(S(=O)(=O)c3ccc(Br)cc3)CC2)cc1,114,103,1,104,105,104
CC(C)[C@H](NC(=O)[C@@H]1Cc2ccccc2CN1C(=O)OC(C)(C)C)C(=O)NCc1ccco1,114,111,-16,117,107,104
Cc1ccc(NC(=O)C2CCN(S(=O)(=O)c3cccc4nonc34)CC2)cc1,297*[may fluoresce violet],16,2,?,71,53
COc1ccc(CNC2CCCc3ccccc32)c(OC)c1 (centres undefined),107,104,3,107,101,104
C(=N\Nc1nc(Nc2ccccc2)nc(N2CCOCC2)n1)/c1c[nH]c2ccccc12,447*[may fluoresce violet],?,-5,?,96,42*[may fluoresce violet]
COc1ccc(OC)c(NC(=O)CN2CCc3ccccc3C2)c1,395*[may fluoresce violet],21,-5,?,95,39*[may fluoresce violet]
COc1ccc(/C=C/C(=O)NC(=S)N2CCSCC2)cc1,+[may fluoresce green],257*[may fluoresce green],-26,/,+[may fluoresce green],275
COC(=O)/C=C1/S/C(=N/NC(=O)c2ccc(Cl)cc2Cl)NC1=O,177*[may fluoresce violet],39,-2,?,113,95
Cc1ccc(C2=N/C(=C\N3CCCCC3)C(=O)O2)cc1,184*[may fluoresce violet],?,2,?,105,63
N=c1c(C(=O)NC2CCCC2)cc2c(=O)n3ccccc3nc2n1CCCN1CCOCC1,184*[may fluoresce violet],?,4,?,74,51
CCC(C)NCCCCOc1ccc(Cl)cc1C (centres undefined),87,98,6,102,88,101
Cc1ccc(S(=O)(=O)N2CCCC2)cc1C(=O)NCCN1CCOCC1,101,104,-16,114,105,102
